Assay outcomes deposited in PubChem by several laboratories.
tim23-1 inh – growth inhibitors of tim23-1 mutant yeast; S. cerevisiae tim23-1 growth, BacTiter-Glo luminescence, 24 h; inhibition, % at 20 µM; hit rate 1.3% among 330,000; AID 463212;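 active means growth inhibition of the mutant yeast at or above 50%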;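 further: temperature-sensitive mutant grown at 25 °C; plate controls were DMSO-treated mutant yeast for no effect and medium wells lacking yeast for full effect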
NLRP3 yeast inh – blocks the NALP3 inflammasome reconstituted in yeast | Yeast reconstituted NLRP3/ASC/caspase-1, beta-gal luminescence, 24 h | inhibition, % at 10 µM | hit rate 0.39% among 330,000 | AID 2825;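 active means inhibition of 50% or more; inactive means inhibition below 50%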;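 further: plate controls were induced DMSO wells for no effect and uninduced yeast grown without galactose for full effect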
tim10-1 inh – tim10-1 yeast growth inhibition | hit rate 2.2% among 330,000 | AID 463190 | S. cerevisiae tim10-1 ts strain growth, BacTiter-Glo, 24 h | inhibition, % at 20 µM;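 active means inhibition of at least 40%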;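 further: mutant grown at 25 °C; 0% = DMSO wells with yeast and 100% = wells holding no yeast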
SKKanGAS inh – inhibitors of SKKanGAS S. pyogenes growth in kanamycin (SK-promoter or general growth effect); inhibition, % at 7.5 µM; BacTiter-Glo, 6 h; hit rate 1.3% among 300,000; AID 1662;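 active means mean replicate score, as percent of positive control median, at least 50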;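 further: strain carries kanamycin resistance gene driven by streptokinase promoter and grows in 40 µg/ml kanamycin; loss of luminescence reflects streptokinase promoter inhibition or plain growth inhibition; 0% = median of DMSO wells and 100% = positive control at its reference dose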
TIM10 inh – TIM10 yeast growth inhibition | hit rate 1.4% among 330,000 | S. cerevisiae TIM10 strain growth, BacTiter-Glo luminescence, 24 h | inhibition, % at 10 µM;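 active means inhibition of 40% or more at the single tested concentration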;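 further: wild-type TIM10 isogenic control strain grown at permissive 25 °C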
tim10-1 conf – confirmation of tim10-1 mutant yeast growth inhibitors | S. cerevisiae tim10-1 ts strain growth, BacTiter-Glo, 24 h | inhibition, % at 20 µM | hit rate 56% among 7,400 | AID 463213 | shares compounds with tim10-1 inh;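 active means inhibition of yeast growth at or above a set limit in either of two repeat tests at 20 µM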;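 further: tim10-1 mutant grown at permissive 25 °C to find synthetic lethal compounds; 0% = DMSO yeast wells and 100% = medium wells without yeast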
An asterisk follows results filed as active; . = not tested or not shown. The list is not random: actives were taken first. Their share in the collection is about 4.6%.

SMILES	tim23-1 inh	NLRP3 yeast inh	tim10-1 inh	SKKanGAS inh	TIM10 inh	tim10-1 conf
CN1C(=O)C2(c3ccccc31)N(C)CC(c1ccccn1)C21SC(=S)N(Cc2ccco2)C1=O (configuration not stated)	41	3	47*	1	33	30
Cc1nc2ccccc2c2oc(C(=O)N3CC(C)CC(C)C3)cc12 (configuration not stated)	42	5	52*	14	5	-9
OC[C@@H]1[C@@H](c2ccccc2)C(c2ccccc2)=NN1c1ccccc1	46	.	18	.	14	.
Cc1ccn2cc(-c3cccc(S(=O)(=O)N4CCCCC4)c3)nc2c1	38	-53	48*	-4	25	20
Cc1cccc(N/C=C/c2onc(C)c2[N+](=O)[O-])c1	1	16	13	-3	5	.
Cc1ccc(S(=O)(=O)/N=C2\C=C(Nc3cccc(C(=O)O)c3)C(=O)c3ccccc32)c(C)c1	35	28	44*	69*	7	22
CCOc1ccc(N/C(=C(/C(Cl)=C(Cl)Cl)[N+](=O)[O-])n2cncn2)cc1	10	10	17	0	5	.
COCCNC(=O)c1c(CS(=O)(=O)c2ccccc2)noc1C(=O)NCc1ccccc1	-10	19	1	1	-7	.
Brc1ccc(-c2nnc(-c3cccnc3)c3conc23)cc1	44	31	51*	6	18	15
O=C(N/N=C\c1ccccn1)C1c2ccccc2Oc2ccccc21	24	2	43*	21	5	18
CC(=O)Nc1ccc(NC(=O)c2sc3nc4n(c(=O)c3c2C)CCCCC4)cc1	15	14	14	10	10	.
N#Cc1c(SCC(=O)Nc2ccc(C(F)(F)F)cc2)sc2c(O)cc(=O)[nH]c12	11	7	0	14	-3	.
CCCN(Cc1ccccc1)C(=S)Nc1cccc(C(F)(F)F)c1	5	10	47*	1	25	31*
Cc1ccc(-c2nc(CS(=O)CC(=O)NCc3ccc4c(c3)OCO4)c(C)o2)cc1 (configuration not stated)	16	-12	16	0	5	.
CC1=CC(C)(C)Nc2ccc(OC(=O)CCN3C(=O)c4ccccc4C3=O)cc21	37	14	40*	-4	38	32*
CC(C)Cn1c(N)c(C(=O)COC(=O)Cc2cccc(C(F)(F)F)c2)c(=O)n(C)c1=O	19	20	30	-7	6	.
O=[N+]([O-])c1ccc(NCc2ccc(Cl)cc2)nc1	32	18	35	-2	20	.
C=CCN1C(=O)/C(=C2\SC(N3CCOCC3)=NC2=O)c2cc(Br)ccc21	41	23	51*	38	29	8
O=C(O)c1cccc(NS(=O)(=O)c2ccc3c(c2)C(=O)c2ccccc2C3=O)c1	19	11	27	.	11	.
CCOc1ccccc1NS(=O)(=O)c1cn(C)nc1C	-31	1	4	-12	7	.
CC(C)CCNC(=O)NC(=O)CSc1nnc(COc2ccccc2Cl)o1	-15	1	49*	5	25	13
Cc1sc2nc(-c3ccco3)oc(=O)c2c1C	36	14	42*	-1	21	29
O=[N+]([O-])c1cccc(-c2nn(-c3ccccc3)cc2CO)c1	42	16	40*	1	0	41*
COc1ccc2oc3cc(C)[n+]([O-])c(-c4ccc(Br)cc4)c3c2c1	33	8	42*	40	8	24
Cn1cc(C(=O)N/N=C/C2=C(N3CCOCC3)C(=C\c3ccccc3)/CC2)ccc1=O	3	5	19	-10	4	.
SMILES	tim23-1 inh	NLRP3 yeast inh	tim10-1 inh	SKKanGAS inh	TIM10 inh	tim10-1 conf
O=C(NN1CCOCC1)c1ccc(Br)cc1	10	18	42*	-3	8	-6
Cc1noc(C)c1COc1ccccc1C(=O)N(C)Cc1ccc(F)cc1	18	8	21	.	16	.
CCCCNC(=S)NCc1ccc2[nH]c3c(c2c1)CCCC3	49	14	40*	-1	33	10
Cc1cc(NC(=O)c2c(F)cccc2Cl)n(-c2nc3ccccc3[nH]2)n1	37	6	40*	118*	1	30
CC(C)CN(C(=O)CN(C)CC(=O)Nc1ccccc1C#N)c1c(N)n(CC(C)C)c(=O)[nH]c1=O	0	21	-9	.	-14	.
Cc1ccc(C(=O)CSc2nnc(CNc3ccc(C)cc3C)n2Cc2ccco2)cc1	9	10	20	34	19	.
O=C(NC(=S)Nc1ccccc1N1CCCC1)c1ccco1	41	-49	35	-1	35	.
